The supplement of paper PMC10849652
Targets with a hit are over-represented here; the source holds about 7,900 in all. About 0.6% of all pairs of compound and target were hits. Unmarked numbers belong to inactive results.

Compound: C1CN(CCC1(CC2=CC=C(C=C2)Cl)N)C3=NC=NC4=C3C=CN4
Assay: log2 fold change, soluble protein after heating vs DMSO (PISA); higher = thermal stabilisation; K562 cells, 10 uM, 30 min; active = over 0.2 and 3.5 SD of the protein, either way, in both replicates (recomputed)
Summary of the method: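 K562 cells at 2×10^6 cells/mL were given 10 μM compound for 30 min. Aliquots then went through 3 min of heating across 48°C-58°C, were pooled, and were extracted in PBS with 0.5% NP-40 at 4°C, and the supernatant after 21,000xg for 90 min was quantified by TMTpro 16plex LC-MS/MS with channel sums equalised. Thermal stability relative to control samples, from duplicates, is given as log2 fold change.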

UniProt Q9Y2L5, sequence (Q9Y2L5 whole entry, looked up): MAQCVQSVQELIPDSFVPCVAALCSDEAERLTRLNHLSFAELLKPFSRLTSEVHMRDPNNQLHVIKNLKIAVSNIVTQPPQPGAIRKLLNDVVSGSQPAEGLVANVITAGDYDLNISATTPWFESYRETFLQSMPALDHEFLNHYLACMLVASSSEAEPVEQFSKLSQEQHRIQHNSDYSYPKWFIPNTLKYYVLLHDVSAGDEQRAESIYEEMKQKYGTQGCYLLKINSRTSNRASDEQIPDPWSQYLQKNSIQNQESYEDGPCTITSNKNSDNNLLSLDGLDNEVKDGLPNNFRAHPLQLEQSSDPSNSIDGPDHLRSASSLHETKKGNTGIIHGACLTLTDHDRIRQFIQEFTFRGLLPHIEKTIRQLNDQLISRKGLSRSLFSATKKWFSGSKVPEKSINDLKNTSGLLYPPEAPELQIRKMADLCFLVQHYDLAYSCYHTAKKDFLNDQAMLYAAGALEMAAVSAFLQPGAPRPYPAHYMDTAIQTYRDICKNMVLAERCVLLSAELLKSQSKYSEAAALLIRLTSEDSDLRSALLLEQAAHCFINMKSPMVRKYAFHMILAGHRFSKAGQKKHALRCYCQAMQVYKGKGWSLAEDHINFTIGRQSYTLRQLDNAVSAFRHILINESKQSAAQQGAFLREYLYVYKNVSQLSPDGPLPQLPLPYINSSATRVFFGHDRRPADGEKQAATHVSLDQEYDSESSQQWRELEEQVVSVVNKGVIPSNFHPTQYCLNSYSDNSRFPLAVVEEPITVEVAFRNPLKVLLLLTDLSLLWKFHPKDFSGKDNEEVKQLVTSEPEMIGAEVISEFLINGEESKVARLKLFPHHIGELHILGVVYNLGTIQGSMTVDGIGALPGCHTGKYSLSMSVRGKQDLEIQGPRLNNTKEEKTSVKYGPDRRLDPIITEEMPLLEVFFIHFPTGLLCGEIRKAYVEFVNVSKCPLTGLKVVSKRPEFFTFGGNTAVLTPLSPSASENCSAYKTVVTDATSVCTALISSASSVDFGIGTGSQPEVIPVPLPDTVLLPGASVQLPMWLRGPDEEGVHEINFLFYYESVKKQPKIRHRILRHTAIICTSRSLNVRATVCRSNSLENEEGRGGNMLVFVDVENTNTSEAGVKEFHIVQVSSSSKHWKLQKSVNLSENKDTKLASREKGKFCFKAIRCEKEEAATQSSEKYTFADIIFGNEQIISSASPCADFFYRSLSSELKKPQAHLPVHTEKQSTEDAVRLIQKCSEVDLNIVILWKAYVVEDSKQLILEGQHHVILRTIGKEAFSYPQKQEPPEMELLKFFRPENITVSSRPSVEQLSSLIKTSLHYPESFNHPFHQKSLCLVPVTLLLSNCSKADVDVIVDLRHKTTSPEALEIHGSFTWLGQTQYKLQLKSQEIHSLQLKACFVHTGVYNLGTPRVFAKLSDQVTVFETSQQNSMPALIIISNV
UniProt Q86UV5, sequence (Q86UV5 whole entry, looked up): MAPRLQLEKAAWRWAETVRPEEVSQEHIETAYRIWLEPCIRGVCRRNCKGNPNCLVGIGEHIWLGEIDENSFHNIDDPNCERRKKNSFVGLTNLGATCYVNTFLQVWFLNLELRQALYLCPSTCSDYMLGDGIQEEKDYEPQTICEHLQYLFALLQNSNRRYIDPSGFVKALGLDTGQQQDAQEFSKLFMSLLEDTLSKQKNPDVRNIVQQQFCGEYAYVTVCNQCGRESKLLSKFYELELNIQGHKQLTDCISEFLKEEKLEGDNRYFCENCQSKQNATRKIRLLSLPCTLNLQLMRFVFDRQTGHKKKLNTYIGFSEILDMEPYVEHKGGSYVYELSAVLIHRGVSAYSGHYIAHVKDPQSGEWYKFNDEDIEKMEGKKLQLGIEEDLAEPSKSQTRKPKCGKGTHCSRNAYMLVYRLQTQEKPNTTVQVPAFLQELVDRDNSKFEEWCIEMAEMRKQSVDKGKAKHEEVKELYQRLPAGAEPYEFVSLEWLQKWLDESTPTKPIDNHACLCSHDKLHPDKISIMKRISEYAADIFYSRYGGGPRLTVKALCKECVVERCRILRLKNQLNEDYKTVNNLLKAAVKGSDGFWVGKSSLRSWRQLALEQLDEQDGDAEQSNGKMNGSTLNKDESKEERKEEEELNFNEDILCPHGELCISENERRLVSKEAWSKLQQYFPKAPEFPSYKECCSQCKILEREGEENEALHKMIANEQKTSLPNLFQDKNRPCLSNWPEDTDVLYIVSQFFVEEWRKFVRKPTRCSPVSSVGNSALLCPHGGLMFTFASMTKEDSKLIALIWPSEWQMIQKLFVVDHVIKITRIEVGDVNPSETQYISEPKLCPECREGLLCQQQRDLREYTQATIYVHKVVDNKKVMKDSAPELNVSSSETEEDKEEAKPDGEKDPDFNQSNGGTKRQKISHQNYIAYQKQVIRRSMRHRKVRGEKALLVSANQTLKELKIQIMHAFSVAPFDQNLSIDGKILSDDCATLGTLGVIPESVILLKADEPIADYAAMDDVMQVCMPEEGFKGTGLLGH
UniProt Q99816, sequence (Q99816 whole entry, looked up): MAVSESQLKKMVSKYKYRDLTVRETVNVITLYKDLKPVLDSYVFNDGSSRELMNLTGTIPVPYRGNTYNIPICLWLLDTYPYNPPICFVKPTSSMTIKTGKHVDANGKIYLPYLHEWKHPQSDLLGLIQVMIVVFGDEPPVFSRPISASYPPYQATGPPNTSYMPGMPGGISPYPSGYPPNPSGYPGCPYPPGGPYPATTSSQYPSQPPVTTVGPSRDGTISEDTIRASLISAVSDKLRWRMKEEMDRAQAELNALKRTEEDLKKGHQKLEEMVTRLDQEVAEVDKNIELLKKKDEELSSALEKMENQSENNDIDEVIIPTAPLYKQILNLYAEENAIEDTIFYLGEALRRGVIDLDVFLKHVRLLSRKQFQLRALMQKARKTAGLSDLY
UniProt O14787, sequence (O14787 whole entry, looked up): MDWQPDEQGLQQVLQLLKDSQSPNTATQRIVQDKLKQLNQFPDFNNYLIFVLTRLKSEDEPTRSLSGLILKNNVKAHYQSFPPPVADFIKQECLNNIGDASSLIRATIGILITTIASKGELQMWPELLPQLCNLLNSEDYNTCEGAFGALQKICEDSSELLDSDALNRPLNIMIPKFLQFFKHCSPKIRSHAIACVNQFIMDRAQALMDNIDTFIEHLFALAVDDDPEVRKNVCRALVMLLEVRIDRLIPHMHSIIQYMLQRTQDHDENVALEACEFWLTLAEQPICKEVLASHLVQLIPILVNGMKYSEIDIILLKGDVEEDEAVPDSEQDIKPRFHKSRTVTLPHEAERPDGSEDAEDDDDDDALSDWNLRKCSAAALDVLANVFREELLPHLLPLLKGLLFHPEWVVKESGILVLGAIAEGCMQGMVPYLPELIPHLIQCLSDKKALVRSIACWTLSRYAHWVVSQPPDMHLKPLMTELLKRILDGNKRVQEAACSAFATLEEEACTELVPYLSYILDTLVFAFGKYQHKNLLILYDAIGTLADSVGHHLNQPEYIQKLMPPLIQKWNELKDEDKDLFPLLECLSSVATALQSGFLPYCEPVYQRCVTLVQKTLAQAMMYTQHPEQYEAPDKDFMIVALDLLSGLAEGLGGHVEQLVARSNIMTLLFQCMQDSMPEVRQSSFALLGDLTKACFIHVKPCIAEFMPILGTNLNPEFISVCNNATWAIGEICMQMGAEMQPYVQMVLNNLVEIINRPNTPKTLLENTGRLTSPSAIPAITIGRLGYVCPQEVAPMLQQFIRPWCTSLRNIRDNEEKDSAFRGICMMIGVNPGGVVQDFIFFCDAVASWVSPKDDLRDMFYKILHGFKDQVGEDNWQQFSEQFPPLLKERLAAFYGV
UniProt Q9H4I3, sequence (Q9H4I3 whole entry, looked up): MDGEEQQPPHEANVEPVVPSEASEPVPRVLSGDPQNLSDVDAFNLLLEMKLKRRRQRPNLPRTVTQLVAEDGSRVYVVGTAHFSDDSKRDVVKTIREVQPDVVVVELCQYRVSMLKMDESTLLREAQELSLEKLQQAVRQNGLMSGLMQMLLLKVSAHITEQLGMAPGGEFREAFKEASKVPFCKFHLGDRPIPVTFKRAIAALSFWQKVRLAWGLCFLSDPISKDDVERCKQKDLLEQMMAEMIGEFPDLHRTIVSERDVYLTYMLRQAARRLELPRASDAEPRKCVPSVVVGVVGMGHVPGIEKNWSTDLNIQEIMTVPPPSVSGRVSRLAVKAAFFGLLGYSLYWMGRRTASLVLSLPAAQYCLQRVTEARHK
UniProt Q9NQZ2, sequence (Q9NQZ2 whole entry, looked up): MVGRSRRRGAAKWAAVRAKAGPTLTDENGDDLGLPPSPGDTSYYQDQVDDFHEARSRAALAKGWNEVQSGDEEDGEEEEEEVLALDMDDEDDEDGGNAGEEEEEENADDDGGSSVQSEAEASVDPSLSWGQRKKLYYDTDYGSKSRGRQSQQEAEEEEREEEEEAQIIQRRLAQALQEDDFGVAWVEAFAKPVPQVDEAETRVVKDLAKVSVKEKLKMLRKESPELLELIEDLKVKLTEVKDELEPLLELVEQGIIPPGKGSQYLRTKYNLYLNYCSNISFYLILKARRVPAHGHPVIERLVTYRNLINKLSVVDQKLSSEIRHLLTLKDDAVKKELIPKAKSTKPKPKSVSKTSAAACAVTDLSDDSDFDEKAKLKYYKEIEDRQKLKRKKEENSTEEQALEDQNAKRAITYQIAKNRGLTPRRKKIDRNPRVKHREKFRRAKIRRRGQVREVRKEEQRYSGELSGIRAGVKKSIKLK
UniProt Q92890, sequence (Q92890 whole entry, looked up): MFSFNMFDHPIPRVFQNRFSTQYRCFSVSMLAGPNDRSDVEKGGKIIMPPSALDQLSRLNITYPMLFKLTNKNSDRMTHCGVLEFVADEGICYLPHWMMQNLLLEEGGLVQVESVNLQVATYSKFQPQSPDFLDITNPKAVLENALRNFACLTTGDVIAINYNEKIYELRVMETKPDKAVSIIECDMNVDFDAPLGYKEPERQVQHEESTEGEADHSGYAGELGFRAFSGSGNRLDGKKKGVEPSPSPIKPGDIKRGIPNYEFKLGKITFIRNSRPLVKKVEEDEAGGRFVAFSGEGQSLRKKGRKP

Target	log2 fold change
WDR61 (UniProt Q9GZS3)	0.026
USP3 (UniProt Q9Y6I4)	0.095
TOMM20 (UniProt Q15388)	0.027
TNPO2 (UniProt O14787)	-0.008
VPS11 (UniProt Q9H270)	0.027
TMEM87B (UniProt Q96K49)	0.047
TRIP10 isoform 2 (UniProt Q15642)	0.014
TTI1 (UniProt O43156)	0.028
UFD1 isoform 1 (UniProt Q92890)	0.024
TRAPPC13 isoform 5 (UniProt A5PLN9)	0.009
VTI1A (UniProt Q96AJ9)	0.005
VPS52 (UniProt Q8N1B4)	-0.051
TTC4 (UniProt O95801)	-0.018
TMTC3 (UniProt Q6ZXV5)	-0.014
XPO5 (UniProt Q9HAV4)	-0.001
UTP3 (UniProt Q9NQZ2)	-0.203
U2AF2 (UniProt P26368)	-0.074
TRAPPC2L (UniProt Q9UL33)	-0.031

Target	log2 fold change
USP14 (UniProt P54578)	-0.001
USP48 isoform 8 (UniProt Q86UV5)	-0.029
WDCP (UniProt Q9H6R7)	-0.011
TMEM223 (UniProt A0PJW6)	-0.038
TSC2 (UniProt P49815)	0.199
TRAPPC8 (UniProt Q9Y2L5)	-0.036
VPS53 isoform 4 (UniProt Q5VIR6)	-0.004
USO1 isoform 2 (UniProt O60763)	-0.014
UCHL5 (UniProt Q9Y5K5)	-0.01
TMEM268 isoform 3 (UniProt Q5VZI3)	0.045
UBE4A isoform 2 (UniProt Q14139)	-0.132
TRABD (UniProt Q9H4I3)	0.071
TSG101 (UniProt Q99816)	-0.006
TMEM189-UBE2V1 (UniProt I3L0A0)	0.058
WDR41 (UniProt Q9HAD4)	0.073
TXNL1 (UniProt O43396)	-0.077
UGDH (UniProt O60701)	0.009
TTC38 (UniProt Q5R3I4)	0.025
